# Source: PubChem (several laboratories)
# An excerpt weighted towards active compounds, which were near 5.4% of everything screened.
# DAX1 inh – inhibitors of human orphan nuclear receptor DAX1 (NR0B1) | inhibition, % at 6.75 µM | HEK293 Gal4-DAX1 luciferase reporter, luminescence | P51843 | 0.99% of 340,000 active;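 active means inhibition above the mean over all tested compounds plus 3 SD, cut at about 4.2% in these data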;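 further: 0% = DAX1-transfected cells with DMSO and 100% = empty-vector control cells with DMSO; inhibition shows as a rise in luminescence from relieved DAX1 repression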
# Target sequence (P51843 207-470 limits assumed): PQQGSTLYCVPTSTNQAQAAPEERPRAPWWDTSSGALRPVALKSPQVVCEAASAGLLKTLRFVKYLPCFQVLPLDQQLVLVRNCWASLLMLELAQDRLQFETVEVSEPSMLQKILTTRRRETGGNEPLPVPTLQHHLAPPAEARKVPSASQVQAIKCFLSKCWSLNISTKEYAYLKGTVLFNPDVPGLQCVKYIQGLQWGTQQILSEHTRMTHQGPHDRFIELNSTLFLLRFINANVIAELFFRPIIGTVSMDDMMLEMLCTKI
# HSF1 activator – increases HSF-1 driven luciferase reporter signal; NIH3T3-HGL HSF-1 luciferase reporter, MG132, 8 h; 100% = twice DMSO control signal; activation, % at 9 µM; 1.7% of 300,000 active;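 active means mean replicate activation of at least 50% with a set share of replicates each reaching 50%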;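 further: 0% = median of the neutral control wells and 100% = twice that signal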
# HSF1 inhib – HSF1 inhibition; NIH3T3-HGL HSE-luciferase, MG132-induced, luminescence 8 h; active compounds read low; activity change, negative = inhibition, % at 7.5 µM (by protocol); 0.77% of 300,000 active; AID 2098;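 active means more than half of replicate wells show activity change below -50%, luminescence cut by over half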;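 further: luciferase reports HSF-1 transcriptional activity via heat shock element; 0% = median of DMSO wells and -100% = zero luminescence signal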
# FXN GAA850 act – activators of GAA850 frataxin (FXN) promoter | 0.56% of 360,000 active | activation, % at 6 µM | AID 540364 | HEK293 lucGAA850 FXN promoter luciferase reporter, 24 h; percent of 10 µM SAHA response;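 active means activation above the average of all compounds screened plus 3 SD, cutoff fixed separately per campaign, cut at about 7.5% in these data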;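 further: 0% = DMSO wells and 100% = 10 µM SAHA wells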
# AHR act – human AHR activation | AHR-responsive luciferase reporter cells, luminescence | P35869 | AID 2796 | 2.5% of 320,000 active | activation, % at 5 µM; in the data active means activation above about 47%;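 further: 0% = vehicle wells and 100% = reference agonist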
# * = called active by the depositor; nt = no result shown.
SMILES,DAX1 inh,HSF1 activator,HSF1 inhib,FXN GAA850 act,AHR act
CCC(C)(C)NC(=O)C(c1ccncc1)N(C(=O)c1sc(C)nc1C)c1ccc(F)cc1 (centres undefined),1.3,-51.3,-37.8,-0.5,0.1
Cc1cc(C)c(CN2CCC(n3nccc3NC(=O)C3CCOC3)CC2)cc1C (centres undefined),0.6,-29.3,-13.5,0.5,5.0
O=[N+]([O-])c1ccc(S(=O)(=O)Nc2nnc(C3CCCCC3)s2)cc1,1.1,2.8,-6.3,-1.5,-1.1
Oc1c(Br)cc(C=Nc2ccc3nc(-c4ccccc4)[nH]c3c2)c(O)c1Br,nt,13.1,6.1,nt,25.6
Cc1ccccc1-c1noc(-c2ccccc2F)n1,2.9,54.1*,25.9,5.0,6.5
O=C(NCCc1nc2ccccc2[nH]1)/C(=C/c1ccco1)NC(=O)c1ccccc1Br,-0.8,-4.0,-6.8,1.8,4.0
CCOC(=O)c1c(-c2ccccc2)csc1NC(=O)c1cccc(N2C(=O)CCC2=O)c1,2.0,85.1*,27.9,0.5,2.5
CN(C)c1nc(OCCOC(=O)Nc2ccc(Cl)cc2Cl)nc(N(C)C)n1,0.3,10.4,-3.9,-0.1,-1.8
CCOc1ccc(/C=N/NC(=O)C(C)N(c2ccc(OC)cc2)S(C)(=O)=O)cc1 (centres undefined),-0.9,64.2*,25.2,0.4,1.4
O=C1/C(=C/Nc2cccc([N+](=O)[O-])c2)CCc2ccccc21,3.6,73.4*,36.7,3.2,39.6
CC(/C=C/C=C/c1ccccc1)=N\NC(=O)c1cccnc1,4.5*,20.1,7.4,1.4,33.0
N#Cc1ccc(COC(=O)c2cnc(Cl)c(Cl)c2)cc1,-0.8,-7.6,-8.3,0.0,0.8
CCCSc1nnc2n(C)c(=O)c3c4c(sc3n12)CCC4,-0.9,10.7,6.6,2.7,77.6*
CCOc1cc(/C=C2\CCC/C(=C\c3cc(Cl)c(O)c(OCC)c3)C2=O)cc(Cl)c1O,-3.9,316.2*,214.9,-6.4,-11.1
CCOC(=O)c1c(C)oc2cc(Br)c(OC(=O)N3CCOCC3)cc12,-0.3,26.5,14.9,0.9,52.3*
Cc1ccc(C)c2nc3sc(C(=O)N4CCOCC4)c(N)c3cc12,0.0,-15.6,-2.2,0.0,20.3
Cc1cc(C)cc(-n2c(C)cc(/C=N/NC(=O)c3ccncc3)c2C)c1,0.6,16.5,1.5,4.5,10.6
O=C(Nc1ccccc1Cl)C(=O)c1cn(CC(=O)N2CCOCC2)c2ccccc12,2.4,-12.2,-5.5,4.0,73.2*
Cc1nn(C)c(C)c1NS(=O)(=O)c1c(C)n[nH]c1C,0.2,nt,nt,-1.4,-2.0
Cc1cc(NC(=O)CSc2nc(=O)n(CCCN(C)C)c3c2CCCC3)no1,-0.6,1.7,-5.8,-0.4,-2.1
CC1(C)CC(=O)C(CC(=O)NC2CCCc3ccccc32)C(=O)C1 (centres undefined),6.1*,4.5,-6.9,-0.3,-1.9
O=C(CNC(=S)N(CCCN1CCOCC1)Cc1cccs1)NCc1ccccc1Cl,0.6,-77.3,-70.5*,-1.1,1.8
Cc1cccc(NC(=S)NNc2cccc(Cl)c2)c1,-0.7,10.4,19.2,-2.6,53.1*
Cc1cccc(OCC(=O)Nc2nnc(-c3ccco3)s2)c1,-0.7,0.7,4.8,1.4,-6.3
Nc1nc(N)c(N=Nc2ccc(Cl)cc2)c(=O)[nH]1,3.6,3.6,2.2,5.1,7.7
SMILES,DAX1 inh,HSF1 activator,HSF1 inhib,FXN GAA850 act,AHR act
Cc1ccc(N=Nc2c(C)[nH]n(C(N)=S)c2=O)cc1C,-0.1,22.9,11.4,3.1,51.0*
CC1=C(C(=O)Nc2ccccc2)C(c2ccc(C)cc2)N=C(Nc2nc3ccccc3o2)N1 (centres undefined),0.9,61.5*,38.1,-0.6,6.5
COc1cc(NC(=O)c2cc(S(=O)(=O)N3CCCCC3)c[nH]2)cc(OC)c1,-0.2,-4.1,-1.7,0.5,13.0
CCCNC(=O)C1(C)CCCN(C(=O)/C=C/c2ccccc2)C1 (centres undefined),nt,nt,nt,-1.8,nt
CC(C(=O)Nc1ccc2c(c1)OCCO2)N(C)Cc1c(F)cccc1Cl (centres undefined),4.5*,8.0,4.8,2.3,23.4
CCOC(=O)c1nn(-c2ccc(Cl)cc2)cc1O,8.9*,17.1,23.0,0.1,3.2
Cc1cccc(OCC(=O)Nc2ccncc2)c1C,-4.4,-74.6,-67.9*,1.1,2.1
O=C(c1ccco1)N1CCN(C(=O)c2cn(-c3ccccc3)nc2-c2ccccc2)CC1,-0.4,nt,nt,0.1,3.8
CSCCC(NC(=O)c1ccco1)C(=O)Nc1ccc(C)cn1 (centres undefined),3.1,-10.7,6.8,-0.6,11.6
Cc1ccc(N(CC(O)Cn2c3ccccc3c3ccccc32)S(C)(=O)=O)cc1 (centres undefined),0.4,38.4,40.2,2.4,5.8
Cc1ccccc1OCC(=O)Nc1cccc(Cl)c1C,1.7,29.4,7.0,0.5,-8.1
O=C(CCc1ccccc1)NC(=S)Nc1cccc(Br)c1,0.9,17.7,9.4,1.4,13.5
CCCCN1C=CC(=C2C(=O)c3ccccc3C2=O)C=C1,-5.5,-86.7,-82.5*,-13.2,-14.1
